According to the supplement of paper PMC6555819:

The sequences below were run on VDR:RXRa (NR concentration 270 nM, RXRa partner concentration 90 nM) (assay: PBM binding z-score (relative to random genomic background probes); higher = stronger binding; sequences stand for … in GC…GCGATTGACAGCGTAGAATGAAGG).
Method: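 Protein-binding microarray (Agilent 4x180K custom design, double-stranded 60-nt probes: 5' GC cap, 34-nt variable region, 24-nt constant primer region; full probe sequence given). Purified or IVT nuclear receptor:RXRα heterodimers (3:1 NR:RXRα, mostly 270:90 nM) or homodimers were incubated for 1 h in PBS with 2% milk and no ligand, then detected with Alexa488 antibodies. Fluorescence from o1-orientation probes (~5 replicates averaged) was converted to z-scores against 500 random hg19 background probes. Variable regions are seed direct-repeat (DR0–DR5) sites, all their single-nucleotide variants and half-site ablations.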

| Sequence | PBM binding z-score |
| --- | --- |
| TCTGGTAGATCAGCAGGTTAAGAAAGCTGGCCAA | 0.0223 |
| ACTAGCAGGCCAAGTATGGGTCACTCAAACAAAG | 0.573 |
| AGAATGAGGTTACCAAAGATCAGGGACACGCTTG | 1.54 |
| GCAGACAGGCGAAACGCAGGTAACTCAGGGTGGC | -0.853 |
| TAGCCTAGGTAATTGGGCCAGTATAGTACGCATC | -0.627 |
| CGTCCAAGGTTAATGCTAGGTCAGTGAAAGCATT | 1.86 |
| CCTTACGGGTCACTCCAGGTTATAGCGTCGGAGT | 4.14 |
| AATACACGGTCACTAGGCCAGAGTAGGTACGAAT | 0.248 |
| ATATGTAGGTTACATCAGGGTCATTCAGGCTATG | 5.14 |
| TTACCAAGGTGAAAGGTCGCTGATGCACGCCTTG | 2.72 |
| TCATATAGGTAAATGCTAGGTGACAGTCCGATCT | 0.746 |
| TGTCAAAGTTCAAAGGTAAAGTAAGTATCCACAC | 4.88 |
| AGAATGAGGTTATTAAGATCAGTGAATTGCGGTC | 2.5 |
| TCTGGTTGGTCAAAGGTCACACACTCGAAATGCG | 5.33 |
| TCATATTGGTAAAAGGTGAAAGTCGGTGTGGTAA | 1.64 |
| TCTTGTAGATCAACATGAGGTTAAGAAAGATCGA | 1.1 |
| TGGCCTAGGTCATTCAGGGGCCAGTATAGAAAGC | 2.79 |
| CGAATTAGGTCAGAACAGGACAGTGAAGGATGAT | 0.932 |
| ACTAGCAGGCCAAGGGTCACCCAAGATTAGTCCG | 3.3 |
| TAACCTAGGTCATTGGGCCAGTATAGTACGCATC | 2.89 |

| Sequence | PBM binding z-score |
| --- | --- |
| ATATGTCGGTTAAGGGTCATTCAGGTTGGTTCGC | 5.48 |
| CCTATCAGGCCAGGGTCACTCAAGCATTTCGCTT | 2.73 |
| TCTAGTTGGTCACGAAGGTCACACACGACGGGTA | 4.98 |
| CAAACTAGGTCACCGGAAGGTCAAAGGCCGCATG | 5.88 |
| AGAATGAGGTTACCAAAGATCAGGGATACGCTTG | 1.39 |
| CAAACTAGGTCCCAGAGGTCAAAGTCCGTGCGTA | 5.88 |
| CGTCCAAGGTCAAAGGAGGTCAGTGAAGACAGAT | 6.53 |
| GCTTTTAGTTGAAAGGGCAACCGAATGATTCTCG | 0.313 |
| TCCTGTAGATCAGCAGGTTAAGAAAGCTGGCCAA | 0.177 |
| ACTATCAGTTGAGACGAGGGCAACCGATAGGTTG | 0.625 |
| ATCGAAAGGTCGTGAGGTGAGCATACAGAAAGGC | 3.19 |
| CAATCTAGGTCAAGAGGTCAAAGTCCGCTTCCCG | 6.23 |
| TCATATATGTAATACAGGTGAAAGTCGGCATCTA | 0.899 |
| GCTAGTTGGTCACTAAAAGGTCACACACCGGTCG | 4.17 |
| CCGAGTTGGTTATGGGGCATTCAGGCAACGGTGA | 0.221 |
| CCGATTGGGGCAAAGGTTACCATACTCAGTACGA | 1.6 |
| CGAACTAGGTCAAGGACAGTGAGTCTCCGCACGC | 1.16 |
| GGAAAGAGGGCAAAGTTGATAGCATCTGTCGACG | 1.53 |
| TCTTGTAGATCCGCAGGTTAAGAAAGCTGGCCAA | 0.237 |
| GCGTGTAGATCAAGGTTAAGAAAGACTAAGCTAA | 0.0899 |
